Our source for the Potency values is PubChem BioAssay (Tox21).

Each structure is given as a SMILES string. Several values for one entry are separate records, joined by “and”; a condition that tells them apart may be missing. Equal entries are not always repeated. Records with an inconclusive call do not appear. Where a call stands in place of a potency, no number is given. Activity calls are given as the source filed them. Calls come from the whole dose curve.
Potency is the fitted concentration of half-maximal effect.

This test is described as follows: qHTS assay for small molecule agonists of the p53 signaling pathway - cell viability (AID 651633). Note: nearly all actives have a fitted effect of over 30% in size. To be noted: p53RE-bla HCT-116 viability, ATP luminescence, 16 h; series mostly up to 83.3 µM. The text has this:
National Center for Advancing Translational Sciences [NCATS]
NIH Chemical Genomics Center [NCGC]
U.S. Environmental Protection Agency [EPA]
National Institutes of Environmental Health Sciences [NIEHS]
National Toxicology Program [NTP]
U.S. Food and Drug Administration [FDA]
p53, a tumor suppressor protein, is activated following cellular insult, including DNA damage and other cellular stresses. The activation of p53 regulates cell fate by inducing DNA repair, cell cycle arrest, apoptosis, or cellular senescence. The activation of p53, therefore, is a good indicator of DNA damage and other cellular stresses. […] The activation of the reporter gene under culture conditions can be detected by fluorescence intensity. This cell line was used to screen the Tox21 compound library in a 1536-well plate format and to identify agonists that activate the p53 signaling pathway.
Tox21 Assay Protocol Summary:
The p53RE-bla cells were dispensed at 4,000 cells/5 ul/well in 1536-well black wall/clear bottom plates using a Multidrop dispenser. After the assay plates were incubated at a 37 C/5% CO2 incubator for 5 hours, 23 nL of compounds dissolved in DMSO, positive controls or DMSO only was transferred to the assay plate by a pin tool. The plates were incubated at 37 C for 16 hours. After 1 uL of LiveBLAzerTM B/G FRET substrate was added using a Flying Reagent Dispenser, the plates were incubated at room temperature for 2 hours, and fluorescence intensity was measured by an Envision plate reader.
For cell viability readout that measures cytotoxicity, 4 ul/well of CellTiter-Glo reagent was added into the assay plates using a Flying Reagent Dispenser. After 30 min incubation at room temperature, the luminescence intensity in the plates was measured using a ViewLux plate reader.
Turning to `COC(=O)c1cc(Cl)ccc1[N+](=O)[O-]`, the Potency result is “inactive”.

As to `C/C(=C\C(C)CC(C)CC(C)C)C1CC(=O)OC1=O` (stereo not given), the Potency result is “inactive”. For the molecule `CCOc1ccccc1O`, the Potency entry was “inactive”.

With `COc1ccc(/C=C/S(=O)(=O)NC(=O)c2ccc(C)cc2Cl)cc1`, the Potency result is “inactive”. For `Cc1cc(C)n(CO)n1`, the Potency entry is “inactive”.

Regarding `CCCCOc1ccc(N)cc1`, the Potency entry was “inactive”. As for `COC(=O)/C=C/C(C)=C\C=C\C(C)=C\C=C\C=C(C)\C=C\C=C(C)\C=C\C(=O)O`, the Potency entry is “inactive”. Regarding `C=CC(C)CCC=C(C)C` (stereo not given), the Potency entry was “inactive”. In the case of `Cc1cc(C)c(C)c(O)c1`, the Potency entry was “inactive”. With `N#Cc1ccc(CC(=O)c2cccc(C(F)(F)F)c2)cc1`, the Potency result was “inactive”.

For `C/C(=C(\CCO)SS/C(CCO)=C(\C)N(C=O)Cc1cnc(C)nc1N)N(C=O)Cc1cnc(C)nc1N`, the Potency result is “inactive”. In the case of `Clc1ccccc1-c1nc(-c2ccncc2)no1` it was “inactive”; in that of `Nc1ccc(C(=O)Oc2ccccc2)c(O)c1`, “inactive”; in that of `O=[N+]([O-])c1ccccc1CCO`, “inactive”.

Take `COc1cc(C)c(Cc2cnc(N)nc2N)cc1OC`: the Potency result was “inactive”.

For `FC1(F)C(F)(F)C(F)(F)C2(F)C(F)(C1(F)F)C(F)(F)C(F)(F)C1(F)C(F)(F)C(F)(F)C(F)(F)C(F)(F)C12F` (stereo not given), the Potency result was “inactive”. For the molecule `Cc1c(Cl)cccc1Nc1ccccc1C(=O)O`, the Potency was 18.8 µM (active).

Consider `C[C@@H](O)[C@H]1C(=O)N2C(C(=O)O)=C(S[C@@H]3CN[C@H](CNS(N)(=O)=O)C3)[C@H](C)[C@H]12`, for which the Potency entry was “inactive”. With `CC(C)(C)N`, the Potency result is “inactive”. Turning to `Cc1cc(SC2=C(O)C[C@@](CCc3ccc(N)cc3)(C(C)C)OC2=O)c(C(C)(C)C)cc1CO`, the Potency entry was “inactive”. In the case of `C/C=C1\[C@H]2C=C(C)C[C@]1(N)c1ccc(=O)[nH]c1C2` it was “inactive”; in that of `C=CCCC`, “inactive”. `Clc1cccc(C(c2ccc3nc[nH]c3c2)n2ccnc2)c1` (stereo not given): the Potency result is “inactive”.

On to `CC(=O)c1ccc(Cl)c(Cl)c1Cl`, for which the Potency entry was “inactive”. Take `CC(C)=CCCC(C)C=O` (stereo not given): the Potency entry is “inactive”. Regarding `COc1ccc(/C=C/c2cc(OC)cc(=O)o2)cc1`, the Potency entry is “inactive”. As to `O=C(Cl)c1cc(Cl)cc(Cl)c1`, the Potency result was “inactive”. Take `N#C[C@@H]1CC(F)(F)CN1C(=O)CNC1CC2CCC(C1)N2c1ncccn1` (stereo not given in full): the Potency entry is “inactive”. In the case of `CC(C)C[C@H](NC(=O)[C@H](Cc1ccccc1)NC(=O)c1cnccn1)B(O)O` it was 376 nM (active) and 211 nM (active).

As to `CCC(C)CCCC(C)(C)O` (stereo not given), the Potency entry was “inactive”.

As for `Sc1nc(S)nc(S)n1`, the Potency result is “inactive”. For `C=C(C)C(=O)OCCCCCCCCCCOC(=O)C(=C)C`, the Potency entry is “inactive”. As to `CCCN(C1CCN(C(=O)C2CCNCC2)CC1)[C@@H]1CCc2ccc(OC)cc2C1`, the Potency entry is “inactive”. Consider `O=C1c2ccccc2C(=O)c2c1ccc(O)c2O`, for which the Potency entry was “inactive”. Regarding `O=C(OC1C[C@H]2CC[C@@H](C1)[N+]21CCCC1)C(O)(c1ccccc1)c1ccccc1` (stereo not given in full), the Potency entry was “inactive”. In the case of `[O-][n+]1ccc(Cl)cc1` it was “inactive”. Regarding `CCC(=O)O[C@@H]1C[C@H]2CC[C@]1(C)C2(C)C`, the Potency entry is “inactive”. In the case of `OCCCO` it was “inactive”. Take `Clc1cc(Cl)c2c(c1)N=C1CCCCCN1C2`: the Potency entry is “inactive”.

As for `CC(C)(O)C(=O)O`, the Potency entry is “inactive”.
